Assay outcomes: PubChem BioAssay, National Center for Advancing Translational Sciences (NCATS)
MARV entry inh: inhibitors of Marburg virus binding or cell entry; Marburg virus pseudotyped entry inhibition, cell reporter; 300,000 compounds, 1.8% hits; AID 540276; Potency, µM (doses to about 37.8 µM), most hits filed as inhibitors; calls by dose curve; tested in HEK293 cells
HCMV inh: human cytomegalovirus inhibition; HFF cells, HCMV-luciferase reporter, 72 h; hits give low values; activity change, negative = inhibition, % at 57.5 µM; 410,000 compounds, 4.5% hits; in the data active = activity change below about -60%; inconclusive = no clear call, values can overlap the other calls; inactive = above about -39%
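Two-dose cell screen: HFF monolayers treated with compounds and infected with luciferase-expressing HCMV at 1 PFU/cell, 72 h at 37C, then lysed for luciferase measurement.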
Lassa entry inh: blocks Lassa virus binding to or entry into cells; Lassa virus pseudotype entry inhibition, cell reporter; Potency, µM (series often up to 37.9 µM), usual class: inhibitors; 300,000 compounds, 1.2% hits; calls by dose curve; tested in HEK293 cells; also: nearly all actives have a fitted effect of over 50% in size
FMDV antiviral: foot and mouth disease virus antiviral activity; FMDV antiviral cell-based qHTS; Potency, µM (top dose mostly 57.9 µM), hits mostly inhibitors; 410,000 compounds, 1.2% hits; calls by dose curve; tested in HEK293T cells; also: read-out not given here; nearly all actives have a fitted effect of over 45% in size
Hits are given with their value; n = inactive; u = inconclusive; x = not tested or not shown. Only some compounds are listed: those with a hit (about 6.2% of all), similar ones and a draw of the others.

SMILES | MARV entry inh | HCMV inh | Lassa entry inh | FMDV antiviral
CCc1nc2c(OCc3cc(Cl)cc(Cl)c3)cccn2c1N(C)C(=O)c1ccc(C)cc1 | x | n | x | n
CCOC(=O)C1=C(CC)Nc2ccccc2N=C1NC(=O)CCNC(C)=O | n | n | 2.82µM | n
COc1ccc([C@H]2CC(=O)C=C(c3ccc(Oc4ccccc4)cc3)C2)cc1OC | x | -63.9 | x | u
Cn1c(=O)c2c(nc(SCCN3CCCCC3)n2Cc2ccc(Cl)cc2)n(C)c1=O | u | -95 | u | n
Cn1ccc2cc(NC(=O)Nc3cccnc3)ccc21 | x | -100 | x | n
CC(=O)Nc1ccc(Sc2ccc([N+](=O)[O-])o2)cc1 | u | -98.2 | u | 35.5µM
COc1ccccc1CNC(=O)COC(=O)/C=C/c1ccc2ccccc2n1 | x | -62.1 | x | n
CCc1ccc(S(=O)(=O)c2cn(Cc3ccc(OC)cc3)c3cc(OC)c(OC)cc3c2=O)cc1 | n | n | n | n
CCN(CC)S(=O)(=O)c1ccc2c(c1)N(CC(=O)N1CCN(c3ccc(OC)cc3)CC1)C(=O)CO2 | x | n | n | n
Cn1cccc1C(=O)N1CCC2(CCN(C(=O)Nc3ccccc3)CC2)CC1 | x | x | x | n
Cc1ccc2nc(/N=C(\N)NC(=O)N3c4ccccc4Sc4ccccc43)nc(C)c2c1 | n | -65.4 | n | n
Cc1ccc(N(C(=O)c2snc(C(N)=O)c2N)C(C(=O)NC2CCCC2)c2ccco2)cc1 (stereo unspecified) | u | -71.3 | u | n
CCN(c1ccccc1)S(=O)(=O)c1ccc(C(=O)Nc2nnc(COC)o2)cc1 | n | n | n | n
COC(=O)c1ccccc1NC(=O)CSc1nc(C)cc(C)n1 | n | n | n | n
CC(=O)N1[C@@H]2c3ccc(-c4cccnc4)c(=O)n3C[C@@H]2[C@@H](CO)[C@@H]1C(=O)NCc1ccccc1Cl | x | n | x | x
COc1cc2c(cc1OC)CN(c1ccc([N+](=O)[O-])cc1C#N)CC2 | u | u | n | 31.6µM
O=C(CCc1ccccc1)NNC(=O)c1ccccc1C(=O)O | n | n | 4.6µM | n
Cc1cc2ncn(/N=C/c3ccc([N+](=O)[O-])s3)c2cc1C | u | n | n | n
CCCn1c2ccccc2c2cnn(CC(=O)Nc3cc(C)c(Cl)cc3OC)c(=O)c21 | x | n | n | n
CCN(C)C(=O)C1=COC2=NC(=O)N(Cc3ccccc3C(F)(F)F)CCN12 | x | n | x | x
COc1ccc(Br)c(Cn2c(C)c(C(=O)N(C)Cc3ccc(F)cc3)sc2=O)c1 | x | -85.0 | x | u
COc1ccc(-c2c(C)nn(-c3ccccc3)c2N)cc1 | n | n | u | n
c1ccc(-c2nnc(-c3ccccn3)nc2NC2CCCCC2)cc1 | 3.5µM | -100 | 5µM | n
Cc1cc(Br)ccc1NC(=O)C1CCN(S(=O)(=O)c2cccc3nsnc23)CC1 | u | n | n | n
Brc1ccc(-c2ccc(/C=N/Nc3nc(N4CCOCC4)nc(N4CCOCC4)n3)o2)cc1 | 3.98µM | u | n | u
SMILES | MARV entry inh | HCMV inh | Lassa entry inh | FMDV antiviral
O=C1OCc2cc(-c3ccccc3F)ccc21 | x | n | x | x
O=C(Nc1ccccc1[N+](=O)[O-])c1cncc(Br)c1 | n | -74 | n | n
CC(=O)OCC12CC(OC(=O)CC(C)C)C(C)=CC1OC1C(O)C(OC(C)=O)C2(C)C12CO2 (stereo unspecified) | u | -97.3 | u | x
Cc1ccc2nc(NCc3ccccc3)c3nnnn3c2c1 | x | n | u | n
CCOC(=O)c1ccc(N2C(=O)c3n[nH]c(C)c3C2c2ccccn2)cc1 (stereo unspecified) | x | n | x | n
CCCN1CCc2c(sc(NC(=O)CCS(=O)(=O)c3ccccc3)c2C(N)=O)C1 | n | -92.4 | n | n
CCCC[C@@H](C=O)NC(=O)[C@H](CC(C)C)NC(=O)OCc1ccccc1 | x | x | x | n
OCCN1CCN(Cc2ccc3c(c2)CN(Cc2cc4ccccc4o2)CCO3)CC1 | x | x | x | n
N#Cc1c(N)n(-c2ccc(N)cc2)c2nc3ccccc3nc12 | n | n | n | n
COc1ccc(-n2cc(-c3ccccc3)c3c(N4CC(C)OC(C)C4)ncnc32)cc1 (stereo unspecified) | u | n | u | 22.4µM
Cc1nc(SCC(=O)Nc2ccc(Cl)cc2C(F)(F)F)[nH]c(=O)c1Cc1ccccc1 | n | n | n | n
COc1cccc(-n2c(-c3cccc(F)c3)nc3c(cnn3-c3ccc(C)cc3)c2=O)c1 | u | n | n | n
CCOc1nc2ccccc2cc1C=O | n | -73 | n | n
N#Cc1ccccc1N/C=C/C(=O)c1ccc(Cl)cc1 | u | n | 12.6µM | n
CCCCc1ccc(NC(=S)NCc2cccnc2)cc1 | n | -77 | n | n
Cc1c(C(=O)Nc2ccccc2Br)oc2ccc(S(=O)(=O)N3CCCCCC3)cc12 | x | n | n | n
CCc1nc(Nc2cccc(O)c2)c2oc3ccccc3c2n1 | x | x | x | 22.4µM
CC1CCCN(c2nc(NCc3ccco3)nc(N)c2[N+](=O)[O-])C1 (stereo unspecified) | u | -102.0 | u | n
CCOC(=O)C1(CC2CCCCO2)CCN(Cc2cc3ccccc3[nH]2)CC1 (stereo unspecified) | u | n | 10µM | n
Cc1c(Cl)cccc1-n1ncc(C(=O)N2CCc3ccccc3C2)c1C1CCN(C(=O)OC(C)(C)C)CC1 | x | n | u | u
O=c1ccsc2ccccc12 | n | n | n | n
CCOC(=O)Cc1nn(Cc2nc(-c3ccc(C#N)cc3)cs2)c(=O)c2ccccc12 | u | u | u | 17.8µM
CCOC(=O)c1sc2nc(N3CCOCC3)c3c(c2c1N)CCN(Cc1ccccc1)C3 | u | n | 16µM | n
CCn1c(C)c(C2N3CC4(C)CN2CC(C)(C3)C4=O)c2ccccc21 (stereo unspecified) | n | n | u | n
CC(C)C(CCNCc1ccccn1)c1ccc(Cl)cc1 (stereo unspecified) | u | u | n | n
SMILES | MARV entry inh | HCMV inh | Lassa entry inh | FMDV antiviral
CC(C)Cn1c(-c2ccc(S(=O)(=O)N3CCCC3)cc2)csc1=Nc1ccccc1 | n | n | u | n
Brc1ccc(-c2nnc(Cc3ccccc3)o2)cc1 | x | n | x | n
CCn1c(SCC(=O)N2CCN(c3ccccc3)CC2)nnc1-c1cc2cc(Cl)ccc2o1 | n | -80.5 | n | n
FC(F)(F)c1nc2ccccc2n2c(-c3ccc(Cl)cc3Cl)nnc12 | n | n | n | n
O=C(C1CCCN(S(=O)(=O)c2cccc3nsnc23)C1)N1CCN(c2ccccn2)CC1 (stereo unspecified) | u | -64.8 | n | 28.2µM
CC(C)c1nc(N2CCN(C(=O)c3ccco3)CC2)c2c3c(sc2n1)CCCC3 | 18µM | n | u | x
Cc1cc(NC(=O)c2cc(-c3cccnc3)nc3c(C)c(C)ccc23)no1 | u | -64.0 | n | u
COc1ccc2nc(N(CCN(C)C)C(=O)/C=C/c3cccs3)sc2c1 | x | -70 | x | u
COc1ccc(CC2S/C(=N/N=C/c3ccc(O)cc3)NC2=O)cc1 (stereo unspecified) | n | n | 1.5µM | n
CCC(C)C(=O)Nc1ccc(S(=O)(=O)Nc2nccs2)cc1 (stereo unspecified) | x | n | x | n
O=C(Nc1cccc(S(=O)(=O)N2CCCCC2)c1)c1ccc2c(=O)n3c(nc2c1)CCCCC3 | 3.16µM | -88.3 | u | 3.16µM
CC(NC(=O)c1cc(F)ccc1F)c1nnc2n1CCN(Cc1ccco1)CC2 (stereo unspecified) | x | x | x | n
COc1cc2c(c(OC)c1OC)-c1ccc(O)cc1C(NC(C)=O)CC2 (stereo unspecified) | u | -95 | u | n
